Source: PubChem (National Center for Advancing Translational Sciences (NCATS))
The list is not random: actives were taken first. Their share in the collection is about 12%.
ALDH1A1 inh: blocks purified human ALDH1A1 activity; Purified ALDH1A1, NADH fluorescence, propionaldehyde substrate; AID 1030; P00352; hit rate 7.3% among 220,000; Potency, µM (titrated, usually from 75.3 µM), without a hit: top-dose activity, negative = inhibition, most hits filed as inhibitors; active = well fitted inhibition curve with a large enough effect, not every such curve was filed as active; inconclusive = small, poorly fitted or top-dose-only effect, or another doubt; inactive = no such curve, though single readings can be large or run the other way;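 also: plate controls were no enzyme wells and a reference inhibitor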
Target sequence (P00352 whole entry, looked up): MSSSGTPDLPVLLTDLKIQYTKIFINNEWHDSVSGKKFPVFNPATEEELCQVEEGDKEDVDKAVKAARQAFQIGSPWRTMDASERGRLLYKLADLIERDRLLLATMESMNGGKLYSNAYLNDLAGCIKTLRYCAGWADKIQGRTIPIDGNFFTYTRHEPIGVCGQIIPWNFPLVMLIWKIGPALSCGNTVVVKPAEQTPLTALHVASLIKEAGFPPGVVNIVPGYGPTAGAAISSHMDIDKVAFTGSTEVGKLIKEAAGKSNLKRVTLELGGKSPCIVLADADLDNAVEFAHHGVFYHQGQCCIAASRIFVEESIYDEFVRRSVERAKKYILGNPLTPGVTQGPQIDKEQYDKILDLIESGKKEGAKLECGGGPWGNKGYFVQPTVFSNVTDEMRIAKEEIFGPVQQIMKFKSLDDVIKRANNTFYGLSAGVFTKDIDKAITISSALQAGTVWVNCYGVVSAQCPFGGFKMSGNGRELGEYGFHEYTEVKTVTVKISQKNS
RORg inh: ROR gamma (mouse) transcription inhibition. hit rate 5.4% among 310,000. Potency, µM (doses to about 53.6 µM), for the others: at the highest dose activity change, negative = inhibition, actives largely listed as inhibitors. Drosophila S2 Gal4-RORgamma UAS-luciferase reporter, 20 h; also: nearly all actives have a fitted effect of over 60% in size
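Read-out: Photinus luciferase luminescence; inhibitors lower reporter signal. Insect Schneider cells with Gal4-ROR gamma fusion under metallothionein promoter, UAS reporter; 700 uM final copper sulfate induction, 20 hr, ambient temperature.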
Sfp PPTase inh: Sfp phosphopantetheinyl transferase inhibition; hit rate 3.5% among 310,000; Q9F4F7; Potency, µM, without a hit: largest response in the series, negative = inhibition, most hits filed as inhibitors; Biochemical Sfp PPTase activity, qHTS; AID 1490;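 also: the enzyme is Sfp with the accession as filed and its product quenches rhodamine fluorescence; 0% = enzyme reaction without inhibitor and -100% = no enzyme wells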
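Buffer: 50 mM Hepes-Na pH 7.6, 10 mM MgCl2, 0.01% Nonidet P-40, 0.01% BSA. Enzyme 15 nM, pre-exposed to compound 15 min; substrates then added and fluorescence change tracked over 30 min.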
Gal4-VP16 FLuc: inhibits Gal4-VP16 luciferase reporter, ROR gamma counter-screen; Drosophila S2 Gal4-VP16 UAS-luciferase, luminescence, 20 h; hit rate 3.5% among 310,000; Potency, µM (top dose mostly 53.6 µM), for the others: at the top dose activity, negative = inhibition, actives largely listed as inhibitors; AID 2546;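 also: Gal4-VP16 expression switched on by copper sulfate through the metallothionein promoter; nearly all actives have a fitted effect of over 50% in size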
PLK1 PBD inh: PLK1 (human) polo-box domain binding inhibition; P53350; Plk1 PBD binding of FITC phosphopeptide, fluorescence polarization; Potency, µM, for inactives: max response, negative = inhibition, actives largely listed as inhibitors; hit rate 2.8% among 360,000; also: series mostly up to about 57 µM; nearly all actives have a fitted effect of over 65% in size
The depositor's hits bear a star; ? = inconclusive; . = no result shown; [ ] = another dose, or the depositor's remark. Unless noted, calls follow the shape of the dose curve; as a rule, active = well fitted curve in the direction sought with a large enough effect; inconclusive = small, poorly fitted or top-dose-only effect, or another doubt; inactive = no such curve, though single readings can be large; an effect the other way counts as inactive or inconclusive. Unless noted, % is scaled to controls: 0 for no effect and ±100 for the full control effect; potency is read from the fitted curve at half-maximal effect.

SMILES	ALDH1A1 inh	RORg inh	Sfp PPTase inh	Gal4-VP16 FLuc	PLK1 PBD inh
CCOc1ccc(NC(=S)N2CCN(C/C=C/c3ccccc3)CC2)cc1	-3.1%	14.1µM*	-1.3%	?	?
COc1ccc(CN2C(=O)C(CC(=O)NC3CCCC3)CC(C(=O)N3CCOCC3)=C2C)cc1 (stereo not drawn)	.	.	.	.	-12.8%
COc1ccccc1C(=O)C1Nc2ccccc2-c2nnc(SC)nc2O1 (stereo not drawn)	22.4µM*	41.8%	-0.8%	-3.4%	-24.6%
C[C@@H]1CN([C@H](C)CO)S(=O)(=O)c2ccc(Br)cc2O[C@H]1CN(C)S(C)(=O)=O	.	.	.	.	2.1%
c1csc(-c2nn3c(Cn4cnc5ccccc54)nnc3s2)c1	?	4.0%	-85.2%	3.0%	21.2µM*
C[C@H](CO)N1C[C@H](C)[C@@H](CN(C)Cc2ccc(Cl)c(Cl)c2)OCc2cnnn2CCCC1=O	.	.	.	.	-5.1%
c1ccc(CCc2nn3c(C4COc5ccccc5O4)nnc3s2)cc1 (stereo not drawn)	10µM*	?	-71.9%	28.0%	23.8µM*
Nc1nc(-c2ccccc2Cl)cs1	.	.	.	.	18.9µM*
CCOC(=O)c1ccc(NC(=O)c2nc[nH]c2C(=O)NCC(=O)OC(C)(C)C)cc1	.	7.08µM*	22.9%	15.8µM*	10.3%
CCCCN(C=O)c1c(CC)nc2ccc(C(=O)N3CCN(c4ccccc4)CC3)cn12	.	.	.	.	1.7%
CCOCCCNC(=S)N1CCN(Cc2ccco2)CC1	14.1µM*	-11.1%	?	-8.4%	-1.6%
Clc1ccc(C2CC(c3ccccc3)Nc3ncnn32)cc1 (stereo not drawn)	1.1%	-40.6%	3.6%	-20.0%	-5.3%
COc1ccc(C2C(C(=O)N3CCCC3)c3cc(OC)c(OC)cc3C(=O)N2C)cc1 (stereo not drawn)	4.4%	3.5%	9.6%	-2.2%	-8.0%
[N-]=[N+]=CC(=O)CCCN1C(=O)c2ccccc2C1=O	10µM*	28.1%	11.6%	3.9%	-13.8%
COC(=O)c1ccc(CSc2nc(N3CCOCC3)c3c(c2C#N)CC(C)(C)OC3)o1	1.26µM*	-21.4%	?	-0.5%	?
COc1cccc(/C=C/C(=O)c2ccc3c(c2)OCO3)c1OC	.	.	.	.	-5.3%
CC[C@H](C)[C@H](NC(=O)[C@H](Cc1ccccc1)NC(=O)[C@H](CC(C)C)NC(=O)[C@H](CCSC)NC(=O)[C@H](CCC(=O)O)NC(=O)[C@H](CCC(=O)O)NC(=O)[C@H](CC(=O)O)NC(=O)[C@H](CO)NC(=O)[C@@H]1CCCN1C(=O)[C@H](CCCCN)NC(=O)[C@@H](N)[C@@H](C)O)C(=O)N[C@@H](Cc1ccc(O)cc1)C(=O)NCC(=O)N[C@@H](Cc1cnc[nH]1)C(=O)N[C@@H](Cc1ccc(O)cc1)C(=O)N[C@@H](CCCCN)C(=O)N[C@@H](CCC(N)=O)C(=O)N[C@@H](C)C(=O)N[C@H](C(=O)N[C@H](C(=O)NCC(=O)N[C@@H](CC(=O)O)C(=O)N[C@H](C(=O)N[C@@H](CC(N)=O)C(=O)N[C@H](C(=O)N[C@@H](CCC(=O)O)C(=O)N[C@@H](CCCNC(=N)N)C(=O)N1CCC[C@H]1C(=O)NCC(=O)N[C@@H](CCSC)C(=O)N[C@@H](CC(C)C)C(=O)N[C@@H](CC(=O)O)C(=O)N[C@@H](Cc1ccccc1)C(=O)N[C@H](C(=O)O)[C@@H](C)O)[C@@H](C)O)[C@@H](C)CC)C(C)C)[C@@H](C)O	.	1.5%	-3.7%	5.2%	.
C/C(=C\c1cccc(Cl)c1Cl)C(=O)c1c(C)cc(C)[nH]c1=O	.	-31.9%	17.6%	0.9%	-2.2%
CC(C)C(CC(=O)NCc1ccco1)c1ccco1 (stereo not drawn)	?	-6.8%	28.2µM*	29.5%	-13.2%
Cc1ccc(/C=N/N=C2/NC(=O)CS2)o1	-6.6%	12.6µM*	?	?	-2.7%
CCOc1ccccc1Nc1nc(-c2sc(NC(=O)c3ccco3)nc2C)cs1	-3.7%	5.1%	5.2%	2.0%	-17.0%
COc1cccc(C2CC(c3ccccc3)Nc3ncnn32)c1 (stereo not drawn)	7.08µM*	?	-1.0%	-7.1%	-5.1%
Clc1cccc(CSc2ccc(-c3cccnc3)nn2)c1	5.4%	7.2%	5.6%	17.2%	-3.1%
O=C(Nc1ccc(Cl)cc1)/C(=C/c1cccc(O)c1)c1nc2ccccc2s1	-10.7%	11.2µM*	9.3%	20µM*	-0.2%
Cc1cc(C(F)(F)F)nc(SCCN2CCOCC2)c1C#N	22.4µM*	?	-25.5%	-4.7%	?
SMILES	ALDH1A1 inh	RORg inh	Sfp PPTase inh	Gal4-VP16 FLuc	PLK1 PBD inh
COc1cnc(-c2ccccn2)nc1Sc1ccccc1Cl	?	2.51µM*	-25.4%	10µM*	-6.4%
O=C(N/N=C\c1c(O)ccc2ccccc12)c1ccc(S(=O)(=O)N2CCCCC2)cc1	15.8%	2.51µM*	13.6%	3.98µM*	77.0%
O=C(c1cc(C2CCCCN2C(=O)OCCF)on1)N1CCOCC1 (stereo not drawn)	.	.	.	.	-2.8%
CCOc1cc(/C=N/Nc2ccc(S(=O)(=O)Nc3ccccc3C(=O)O)cc2[N+](=O)[O-])cc(Cl)c1O	.	.	.	.	7.52µM*
CC(C)=NNc1nc(-c2ccccc2)c(C)s1	?	11.2µM*	56.2µM*	-25.8%	21.2µM*
CCCCc1ccc(/C=C2/C(=O)ON=C2c2ccccc2)s1	?	38.9%	-11.2%	?	-10.9%
C=CCNC(=O)c1cc(-c2ccncc2)nc2c(C)cc(C)cc12	.	-31.0%	8.0%	-18.4%	-4.3%
O=C(N/N=C/c1sc(N2CCOCC2)nc1-c1ccccc1)c1ccccc1O	?	2.24µM*	0.3%	2.82µM*	-3.1%
C/C(=N\NC(=O)CSc1nc2ccccc2o1)c1ccc(O)cc1	23.8µM*	11.2µM*	?	2.8%	-17.8%
CS(=O)(=O)Nc1cccc(-c2ccc3ncnc(N4CCNCC4)c3c2)c1	-3.2%	?	17.2%	1.1%	.
CN(C)Cc1ccccc1-c1nccc(NCc2cccs2)n1	7.7%	2.5%	-3.9%	-4.0%	.
Cc1ccc(NC(=O)C2CCCN(C(=O)c3ccc(Cl)cc3)C2)cc1C (stereo not drawn)	?	?	21.6%	9.0%	10.5%
CC1CCN(S(=O)(=O)N2CCC(C(=O)NC(C)c3ccccc3)CC2)CC1 (stereo not drawn)	.	.	.	.	-1.1%
O=C(O)c1ccc(N2C(=O)/C(=C/c3ccc(-c4ccc([N+](=O)[O-])cc4)o3)C=C2c2ccccc2)cc1	?	-0.8%	50.1µM*	-0.5%	11.9µM*
COc1cc(/C=C2/C(=O)N(c3ccc([N+](=O)[O-])cc3)N=C2N2CCOCC2)ccc1O	?	?	10.1%	21.2%	10.6µM*
CCN(CC)c1ccc(/C=N/Nc2nc3ccccc3[nH]2)cc1	?	3.16µM*	-8.3%	3.98µM*	-5.6%
CCOC(=O)CCc1c(C)n[nH]c1C	-0.1%	-5.2%	12.8%	-1.5%	-5.7%
Cc1ccc(NC(=O)c2nc[nH]c2C(=O)N[C@@H](C)c2ccccc2)cc1	?	1.12µM*	16.8%	3.16µM*	-1.6%
NS(=O)(=O)c1ccc(N2N=C(c3ccccc3)CC2c2ccccc2Cl)cc1 (stereo not drawn)	.	.	.	.	-2.1%
N#CCCN1CCN(Cc2cc(-c3ccccc3)ccc2O)CC1	?	16.3%	2.0%	4.4%	-8.5%
COc1ccccc1NS(=O)(=O)c1cc(N)ccc1N1CCCC1	.	.	.	.	6.7µM*
O=C(CNc1ccc(Br)cc1)NNC1=NCCC1	16.9%	5.62µM*	-3.9%	7.08µM*	-1.9%
COc1cccc(CN(c2ccc3c(c2)CCC3)S(=O)(=O)c2ccc(-n3cnnn3)c(OC)c2)c1	2.51µM*	-24.0%	-3.2%	5.9%	-3.5%
CC(C(=O)O)c1ccc(C(=O)c2cccs2)cc1 (stereo not drawn)	?	0.5%	9.5%	1.6%	-8.2%
COCC(=O)N1CCc2nc(-c3ccc(OC)cc3C)c3c(c2C1)CO[C@@H](c1ccccc1)C3	4.0%[13.5 µM]	.	-18.2%	.	.
